# An excerpt weighted towards active compounds, which were near 2.9% of everything screened.
# B2AR arrestin – qHTS assay of beta-arrestin-biased ligands of beta2-adrenergic receptor; Beta-2 adrenergic receptor (Homo sapiens), P07550; AID 492947, 2010; Potency, µM (doses to about 46.1 µM), for inactives: top-dose activation, most hits filed as activators; hit rate 0.02% among 330,000; beta-arrestin recruitment to beta2AR, cell-based reporter;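 also: potency is read from the fitted curve at half-maximal effect; 0% = DMSO controls and full agonism = EC100 isoproterenol or metaproterenol; nearly all actives have a fitted effect of over 65% in size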
# Target sequence (P07550 whole entry, looked up): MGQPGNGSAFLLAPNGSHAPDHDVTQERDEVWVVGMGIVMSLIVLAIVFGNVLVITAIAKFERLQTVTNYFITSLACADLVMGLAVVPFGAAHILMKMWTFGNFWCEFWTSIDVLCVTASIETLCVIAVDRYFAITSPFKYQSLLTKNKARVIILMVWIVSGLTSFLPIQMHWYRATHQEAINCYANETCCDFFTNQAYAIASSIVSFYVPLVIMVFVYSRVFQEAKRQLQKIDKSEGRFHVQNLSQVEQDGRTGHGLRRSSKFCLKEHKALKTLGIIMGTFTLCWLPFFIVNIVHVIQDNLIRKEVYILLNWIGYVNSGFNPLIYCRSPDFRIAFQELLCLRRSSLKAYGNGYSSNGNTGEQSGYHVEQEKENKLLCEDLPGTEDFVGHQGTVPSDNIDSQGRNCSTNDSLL
# Integrin act MD – qHTS for Activators of Integrin-Mediated Alleviation for Muscular Dystrophy. Potency, µM (top dose mostly 38.3 µM), inactives show at the highest dose activation, actives largely listed as activators. hit rate 0.064% among 350,000. alpha7betagal myoblasts, beta-gal FDG fluorescence, 48 h. AID 624291, 2012;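 also: potency is read from the fitted curve at half-maximal effect; 100% = response of the positive control SU9516; nearly all actives have a fitted effect of over 60% in size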
#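 Alpha7betagal+/- myoblasts (passage 13) were plated 16-24 hr, then exposed to compounds (1:260 dilution of DMSO stock) for 48 hours at 37C. After MPER lysis, β-galactosidase reporter activity was read as FDG fluorescence (ex 480/em 540) after 30 minutes.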
# DRD3 antagonist – qHTS of D3 Dopamine Receptor Antagonist: qHTS. D(3) dopamine receptor (Homo sapiens), P35462. D3R cells, DiscoveRx beta-arrestin luminescence, antagonist mode; active compounds read low. max response, negative = inhibition, %. hit rate 2.5% among 360,000. AID 652054, 2013; in the data active = max response below about -50%; inconclusive = no clear call, values can overlap the other calls; also: % is scaled to controls: 0 for no effect and ±100 for the full control effect
#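 Cells expressing the human receptor were seeded at 1500 cells/well, incubated overnight at 37 degrees C in 5% CO2, then exposed to library compounds with dopamine controls for 90 minutes at 37 degrees C before luminescent detection.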
# mIDH1 inhibitor – qHTS for Inhibitors of mutant isocitrate dehydrogenase 1 (IDH1): qHTS; Potency, µM (highest dose often 76.6 µM), for inactives: top-dose activity change, negative = inhibition, most hits filed as inhibitors; hit rate 0.093% among 390,000; AID 602179, 2012; Isocitrate dehydrogenase [NADP] cytoplasmic (Homo sapiens), O75874; IDH1-R132H enzyme, NADPH consumption, diaphorase/resazurin fluorescence; also: potency is read from the fitted curve at half-maximal effect; % is scaled to controls: 0 for no effect and ±100 for the full control effect; nearly all actives have a fitted effect of over 65% in size
#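 IDH1-R132H (0.5 ug/mL dispensed) in pH 7.5 Tris buffer was preincubated 30 min with compound, then given a substrate mix of 0.016 mM NADPH and 2 mM alpha-KG for 80 min at room temperature; remaining NADPH was read by diaphorase/resazurin fluorescence.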
# D3 ag – qHTS of D3 Dopamine Receptor Agonist: qHTS. D(3) dopamine receptor (Homo sapiens), P35462. hit rate 0.58% among 410,000. D3R DiscoveRx beta-arrestin cells, luminescence, 90 min. max activation, %; in the data active = max activation above about 30%; also: 0% is about no effect
#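 Agonist mode: compounds and dopamine controls were applied to plated cells for 90 min at 37 degrees C after an overnight attachment at 1500 cells/well. Luminescent read-out followed 30 - 60 minutes at room temperature with DiscoveRx detection reagent.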
# * marks the source's active call; other numbers are inactive results; ? = inconclusive; . = no result given. Unless noted, calls follow the shape of the dose curve; as a rule, active = well fitted curve in the direction sought with a large enough effect; inconclusive = small, poorly fitted or top-dose-only effect, or another doubt; inactive = no such curve, though single readings can be large; an effect the other way counts as inactive or inconclusive.
SMILES,B2AR arrestin,Integrin act MD,DRD3 antagonist,mIDH1 inhibitor,D3 ag
Cc1ccc([N+](=O)[O-])cc1NC(=O)CN1CCCCC1,-0.2%,14.3%,-78.0*,-0.6%,-3.2
CCOC(=O)c1c(-c2ccc(C)cc2)csc1NC(=O)c1cccc(N2C(=O)CCC2=O)c1,-0.4%,0.8%,7.4,3.2%,5.5
O=C(/C=C/c1c(Cl)cccc1Cl)n1cccn1,0.2%,-28.8%,-74.0*,0.0%,-8.5
CC(C)n1nnnc1-c1cccc(Cl)c1,0.1%,-2.0%,-50.6*,9.2%,8.1
COc1ccccc1CCN1CCCC(CN(C)C(=O)CCC(=O)N(C)C)C1 (configuration not stated),-0.5%,23.7%,7.6,16.5%,-2.0
FC(F)(F)c1ccccc1NC(=S)NC1CCN(Cc2ccccc2)CC1,-0.1%,-33.0%,-58.1*,-9.5%,-20.1
Cc1ccc(-c2nn(-c3ccccc3)c3[nH]c(=O)c(CNCc4ccccc4)cc23)cc1,-0.3%,-27.5%,-65.5*,-7.0%,-8.4
Cc1ccnc(NCc2cc(Cl)cc(Cl)c2O)c1,.,-20.1%,-17.3,4.6%,-3.6
CN(C)c1ccc(N=Nc2ccc(C(=O)O)cc2)cc1,-0.8%,2.4%,?,7.0%,-4.1
CC(C)CC(NC(=O)C1CCCN1C(=O)OC(C)(C)C)C(=O)NCC(N)=O (configuration not stated),0.2%,-4.1%,-58.5*,2.0%,5.5
Brc1ccccc1CN1CCN(Cc2c[nH]c3ccccc23)CC1,.,-26.0%,-80.2*,-6.6%,-13.5
COc1cc(C(=O)Nc2cccc(-c3nc4cc(C)cc(C)c4o3)c2)cc(OC)c1OC,0.0%,4.0%,41.0,0.0%,51.6*
COc1ccccc1NC(=O)CC(c1ccc(OC(C)C)cc1)c1ccccc1OC (configuration not stated),1.5%,-26.9%,43.4,1.8%,46.8*
COc1cc(OC)cc(-c2nc3ccccc3c(=O)n2OC(=O)c2ccccc2C)c1,0.2%,-25.9%,81.4,7.2%,33.7*
CC(C)C[C@H](NC(=O)CNC(=O)[C@H](Cc1ccc(O)cc1)NC(=O)[C@H](CO)NC(=O)[C@H](Cc1c[nH]c2ccccc12)NC(=O)[C@H](Cc1cnc[nH]1)NC(=O)[C@@H]1CCC(=O)N1)C(=O)N[C@@H](CCCN=C(N)N)C(=O)N1CCC[C@H]1C(=O)NCC(N)=O (stereo in doubt),.,.,.,.,9.0
CC(C)CNC(=O)C1(C)CCCN1C(=O)c1ccncc1 (configuration not stated),.,.,4.0,.,88.6*
O=[N+]([O-])c1ccc(O)c(/C=N\N=C2c3ccccc3-c3ccccc32)c1,0.0%,-15.2%,-78.2*,10.1%,-18.9
COc1ccc(-c2nnc(SCC(=O)Nc3cccc(C(F)(F)F)c3)nc2-c2ccc(OC)cc2)cc1,.,.,.,-4.2%,-0.8
O=[N+]([O-])c1ccccc1OCCCN1CCc2ccccc2C1,-0.3%,-15.6%,-102.7*,-6.2%,-21.4
COc1ccc(Cl)cc1NC(=O)Cn1c(=O)n(Cc2cccs2)c(=O)c2cccnc21,.,.,.,-9.5%,-11.6
O=C(c1ccc2c(c1)OCO2)C1CCCN(Cc2cccc(C(F)(F)F)c2)C1 (configuration not stated),-0.5%,0.0%,-115.0*,14.6%,-15.1
Cc1ccc(CNC(=O)c2cccc(Nc3nc4ccccc4n4nnnc34)c2)cc1,.,.,.,7.8%,5.0
CCCCC[C@H](O)/C=C/[C@H]1CCC(=O)[C@@H]1CCCCCCC(=O)N1CCCCC1CO (some centres not stated),0.1%,-30.1%,82.9,-0.1%,30.4*
CC1=CC(=O)c2ccccc2C1=O,-0.4%,.,-52.8*,1.1%,6.0
C1CCC(OCCN2CCN(CCOC3CCCCC3)CC2)CC1,0.3%,-27.2%,-63.0*,-3.8%,-27.0
SMILES,B2AR arrestin,Integrin act MD,DRD3 antagonist,mIDH1 inhibitor,D3 ag
CCOc1ccc(N2CC(NC(=O)Cc3ccccc3)CC2=O)cc1 (configuration not stated),.,.,.,0.0%,-9.6
CCOC(=O)c1c(NC(=O)CN(CC)CC)sc2c1CCN(C(=O)OCC)C2,-0.3%,-27.0%,15.0,-16.3%,-0.6
COC(=O)[C@H](C(C)C)N(Cc1ccccc1)S(=O)(=O)CCN1CCN(c2ccccc2)CC1,-0.9%,14.4%,?,10.5%,-33.2
CC(=O)c1ccc(N2CCN(CC(=O)NCc3ccccc3)CC2)cc1,-1.2%,6.9%,-7.4,0.4%,-3.9
COc1cc(Nc2nc(SCC(=O)c3ccc(Br)cc3)nc3ccccc23)cc(OC)c1,.,.,.,2.7%,10.9
COc1ccc(Cn2c(=O)n(-c3ccc(F)c(Cl)c3)c(=O)c3c2c2cc(OC)ccc2n3C)cc1,.,.,.,3.6%,1.4
Cc1ccc2nc3n(c(=O)c2c1)-c1ccccc1C(=O)NC3Cc1ccc(O)cc1 (configuration not stated),-0.1%,.,.,.,.
COC(=O)[C@H](C)N(Cc1ccc(Cl)c(Cl)c1)S(=O)(=O)CCN1CCCC1,-0.7%,-6.1%,-67.8*,24.4%,-72.7
COCC(=O)N(C)CC1CCCN(CCc2ccccc2OC)C1 (configuration not stated),-0.7%,-35.4%,-64.1*,4.2%,-11.9
Cc1ccc(N2CCn3c2nc2c3c(=O)n(Cc3cccc(Cl)c3)c(=O)n2C)cc1C,.,.,.,-12.2%,14.7
CC(C)c1nn2c(=O)cc(COC(=O)c3ccccc3NC(=O)c3cccs3)nc2s1,.,.,.,-11.7%,11.8
CCc1cccc(NC(=O)C2CCCN2S(=O)(=O)c2ccc3nc(-c4ccccc4)[nH]c3c2)c1 (configuration not stated),.,.,.,0.7%,7.2
Cc1c(C(=O)N2CCCC2)oc2c1-c1nn(CC(=O)NCc3ccccc3F)cc1CC2,.,.,.,0.0%,2.2
COc1ccc(S(=O)(=O)N2CCC3CC2c2c(-c4ccc(C(F)(F)F)cc4)cccc23)cc1 (configuration not stated),.,.,6.2,.,51.8*
CC(C)[C@H]1CN=C2N(C[C@H](C)NC(=O)CCC3CCCCC3)[C@H](Cc3ccc(O)cc3)CN21,-0.1%,16.3%,-94.0*,-2.5%,-71.8
Cc1cccc(CSc2nc3c(sc4ccccc43)c(=O)n2CCC(=O)NC(C)C)c1,.,.,.,11.9%,-16.7
Cc1ccccc1N1CCN(Cc2ccc(Br)o2)CC1,0.8%,-2.8%,-57.7*,5.0%,-6.1
Cn1c(=O)c2cc(C(=O)N3CCN(c4cccc(C(F)(F)F)c4)CC3)sc2c2ccccc21,.,.,.,?,-2.3
CCN(CCN(C)C)C(=O)C1CCN(S(=O)(=O)c2c(C)noc2/C=C/c2ccccc2F)CC1,0.2%,-3.5%,-54.1*,3.1%,-2.2
CC1CCc2c(sc(NC(=O)CSc3ncn[nH]3)c2C#N)C1 (configuration not stated),-0.5%,-50.4%,18.9,-5.0%,1.9
CSCCC(NC(=O)c1ccccc1)C(=O)NC1CC1 (configuration not stated),-0.6%,-0.1%,10.1,0.6%,33.9*
COc1ccc(-c2nc(S(=O)(=O)c3ccc(Cl)cc3)c(N3CCCCCC3)o2)cc1,.,.,.,.,0.0

# Assay outcomes: PubChem BioAssay, National Center for Advancing Translational Sciences (NCATS)
